In PMC8384837, “Expanding the binding specificity for RNA recognition by a PUF domain”:

Key:
Test in all cases: yeast three-hybrid, YBZ-1, SC-Leu-His + 0.5 mM 3-AT, 4 days
Details in all cases: tags: N-Gal4 AD-HA kept; label: inside an RPR1-promoter hybrid RNA with tandem MS2 sites; ssRNA
PUM1 PUF domain R7-TSV = PUM1 PUF domain R7-TSV (Homo sapiens, UniProt Q14671 828-1176, S1079T;N1080S;E1083V)
How it was run: (§1)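 Repeat regions from input (SC-Leu) and selection (SC-Leu-His + 0.5 mM 3-AT) plates were PCR-amplified and Illumina-sequenced after four days of growth. The cells were strain YBZ-1 with a LexA–MS2 coat fusion and a HIS3 reporter, co-expressing Pumilio-1 PUF domain libraries and matching RNA elements from a centromeric plasmid. The interaction score is the log change in variant frequency from input to selection, taken in log2 with a pseudocount of 1 for absent variants.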

PUM1 PUF domain R8-PWA = PUM1 PUF domain R8-PWA (Homo sapiens, UniProt Q14671 828-1176, N1122P;Y1123W;Q1126A)
How it was run: as §1

PUM1 PUF domain R6-LFS = target: T1, PUM1 PUF domain R6-LFS (Homo sapiens, UniProt Q14671 828-1176, N1043L;Y1044F;Q1047S)
T1 sequence: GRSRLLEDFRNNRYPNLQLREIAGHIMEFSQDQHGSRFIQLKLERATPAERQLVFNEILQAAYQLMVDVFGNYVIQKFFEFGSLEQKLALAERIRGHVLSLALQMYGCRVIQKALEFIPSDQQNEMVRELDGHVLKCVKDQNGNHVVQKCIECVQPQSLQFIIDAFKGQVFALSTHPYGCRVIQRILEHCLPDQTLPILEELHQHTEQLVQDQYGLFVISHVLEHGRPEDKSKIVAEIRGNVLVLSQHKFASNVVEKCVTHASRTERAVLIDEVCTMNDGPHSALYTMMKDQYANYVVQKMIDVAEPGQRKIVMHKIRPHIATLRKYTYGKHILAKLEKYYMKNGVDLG
How it was run: as §1

PUM1 PUF domain R3-ARH = PUM1 PUF domain R3-ARH (Homo sapiens, UniProt Q14671 828-1176, C935A;Q939H)
How it was run: as §1

PUM1 PUF domain R4-GQG = PUM1 PUF domain R4-GQG (Homo sapiens, UniProt Q14671 828-1176, N971G;H972Q;Q975G)
How it was run: as §1

PUM1 PUF domain R3-FRV = PUM1 PUF domain R3-FRV (Homo sapiens, UniProt Q14671 828-1176, C935F;Q939V)
How it was run: as §1

PUM1 PUF domain R7-HFP = PUM1 PUF domain R7-HFP (Homo sapiens, UniProt Q14671 828-1176, S1079H;N1080F;E1083P)
How it was run: as §1

In the case of “GGCUAGAACUAGUGGAUCCCCCGGCGCCCGGCGGCUCGAGCCCGGGUAAGUUUAAAUAGUCUGCAUGCCGCCGGGCGCCAUGCCUGCAGGUCGACUCUAGAAAACAUG”, the binding signal (PUM1 PUF domain R7-TSV) was 2.77 log2 enrichment (interaction score).

“GGCUAGAACUAGUGGAUCCCCCGGCGCCCGGCGGCUCGAGCCCGGGUAAGUGUAAAUAGUCUGCAUGCCGCCGGGCGCCAUGCCUGCAGGUCGACUCUAGAAAACAUG” was tested, and the binding signal (PUM1 PUF domain R8-PWA) was 2.2 log2 enrichment (interaction score), the binding signal (PUM1 PUF domain R6-LFS) was 1.98 log2 enrichment (interaction score) and the binding signal (PUM1 PUF domain R3-ARH) was 3.26 log2 enrichment (interaction score).

With “GGCUAGAACUAGUGGAUCCCCCGGCGCCCGGCGGCUCGAGCCCGGGUAAGCGUAAAUAGUCUGCAUGCCGCCGGGCGCCAUGCCUGCAGGUCGACUCUAGAAAACAUG” the binding signal (PUM1 PUF domain R8-PWA) was 2.7 log2 enrichment (interaction score).

For “GGCUAGAACUAGUGGAUCCCCCGGCGCCCGGCGGCUCGAGCCCGGGUAAGUGAAAAUAGUCUGCAUGCCGCCGGGCGCCAUGCCUGCAGGUCGACUCUAGAAAACAUG”, the binding signal (PUM1 PUF domain R6-LFS) was 5.7 log2 enrichment (interaction score).

For “GGCUAGAACUAGUGGAUCCCCCGGCGCCCGGCGGCUCGAGCCCGGGUAAGUGUAUAUAGUCUGCAUGCCGCCGGGCGCCAUGCCUGCAGGUCGACUCUAGAAAACAUG”, the binding signal (PUM1 PUF domain R4-GQG) was 2.39 log2 enrichment (interaction score).

“GGCUAGAACUAGUGGAUCCCCCGGCGCCCGGCGGCUCGAGCCCGGGUAAGUGUAAUUAGUCUGCAUGCCGCCGGGCGCCAUGCCUGCAGGUCGACUCUAGAAAACAUG” was tested, and the binding signal (PUM1 PUF domain R3-FRV) was 1.27 log2 enrichment (interaction score).

For “GGCUAGAACUAGUGGAUCCCCCGGCGCCCGGCGGCUCGAGCCCGGGUAAGUGUAAGUAGUCUGCAUGCCGCCGGGCGCCAUGCCUGCAGGUCGACUCUAGAAAACAUG”, the binding signal (PUM1 PUF domain R3-FRV) was 4.5 log2 enrichment (interaction score).

For “GGCUAGAACUAGUGGAUCCCCCGGCGCCCGGCGGCUCGAGCCCGGGUAAGUCUAAAUAGUCUGCAUGCCGCCGGGCGCCAUGCCUGCAGGUCGACUCUAGAAAACAUG”, the binding signal (PUM1 PUF domain R7-HFP) was 4.02 log2 enrichment (interaction score).
